In PubChem BioAssay (Tox21) one finds max response and Potency data, which are given here for 39 molecules.

“And” between values parts separate entries of the source, which are not always exact repeats. Identical values can stand only once. Results filed as inconclusive are left out. The source holds several records for some structures; these can differ, active in one and inactive in another. The source made the active and inactive calls. The call rests on the fitted dose curve; in most records, active means well fitted cell-killing curve with a large enough effect in the repeat runs; inconclusive means weak or mixed curves, or effect the other way; inactive means flat fitted curve, though single readings scatter.
On the % scale 0 is the no-effect control and ±100 the full control effect; potency means the concentration at half of the fitted maximal effect.

A short description of this experiment: qHTS RealTime-Glo MT Cell Viability Assay in HEK293 cells - 40 hour (AID 1224874). Further: nearly all actives have a fitted effect of over 50% in size. The following applies: RealTime-Glo luminescence; max response: hits give low values. An excerpt: U.S. Tox21 Program National Center for Advancing Translational Sciences [NCATS] NIH Chemical Genomics Center [NCGC] U.S. Environmental Protection Agency [EPA] National Institutes of Environmental Health Sciences [NIEHS] National Toxicology Program [NTP] U.S. Food and Drug Administration [FDA] Tox21 Assay Overview: Measure of cell viability is critical in the cell-base assay. Analysis of cell viability is necessary for the characterization of cell responses to cytotoxic drugs and environmental stress. A RealTime-Glo MT Cell Viability Assay to monitor cell viability in real time of continues cell culture during 40 hours of compound treatment was used to screen Tox21 10K library compounds in Hek293 cells. The RealTime-Glo MT Cell Viability Assay is a nonlytic, homogeneous, bioluminescent method to measure cell viability in real time using a simple, plate-based method. The assay involves adding NanoLuc luciferase and a cell-permeant prosubstrate to cells in culture. Viable cells reduce the proprietary prosubstrate to generate a substrate for NanoLuc luciferase. This substrate diffuses from cells into the surrounding culture medium, where it is rapidly used by the NanoLuc Enzyme to produce a luminescent signal. The signal correlates with the number of viable cells, making the assay well suited for cytotoxicity studies.
Tox21 Assay Protocol Summary: The mixture of Hek293 cell suspension and reagents were dispensed at 600cells/6 ul/well in 1536-well tissue culture treated black solid bottom plates using a Multidrop dispenser. After the assay plates were incubated at a 37 C/5% CO2 incubator for 5 hours, 23 nL of compounds dissolved in DMSO, positive and negative controls was transferred to the assay plate by a pintool work station. The plates were incubated at 37 C for 40 hours. The luminescence intensity were measured at 0h, 8h, 16h, 24h, 32h and 40h time points using ViewLux plate reader during compound treatment.
In general terms: In qHTS, concentration-response curves come from the screen itself.
For `CCN(N=O)C(N)=O`, the max response is 4.37% (inactive) and -1.44% (inactive).
Turning to `c1ccc(-c2cccc(-c3ccccc3)c2)cc1`, the max response was -23.8% (inactive).
Regarding `Clc1nc(Cl)nc(Cl)n1`, the max response is 10.8% (inactive) and -11.8% (inactive).
Turning to `COC(=O)c1sccc1S(=O)(=O)NC(=O)Nc1nc(C)nc(OC)n1`, the max response is 4% (inactive) and 6.48% (inactive).
On the same count and under the same terms, the result for `CCCCC(CC)COC(=O)c1ccc(C(=O)OCC(CC)CCCC)c(C(=O)OCC(CC)CCCC)c1` (stereo not given) reads 0.196% (inactive) and 3.66% (inactive).
Same read-out and setting: in the case of `CCOc1cc(C=O)ccc1O` it was 4.96% (inactive) and 4.75% (inactive); in that of `O=S(=O)(Oc1ccc(Cl)cc1)c1ccc(Cl)cc1`, -23.5% (inactive) and -4.71% (inactive).
On to `Oc1cc(Cl)ccc1Oc1ccc(Cl)cc1Cl`, for which the Potency is 34.1 µM (active).
In the case of `CC(C)(OOC(C)(C)c1ccccc1)c1ccccc1`, the max response was -13.8% (inactive) and -15.4% (inactive).
Regarding `COc1ccc(C(CN(C)C)C2(O)CCCCC2)cc1` (stereo not given), the max response was -15.6% (inactive) and -9.44% (inactive).
As to `O=[N+]([O-])c1ccc(O)c([N+](=O)[O-])c1`, the max response is -16% (inactive).
Still for that read-out and setting: in the case of `CCCCN(CC)c1c([N+](=O)[O-])cc(C(F)(F)F)cc1[N+](=O)[O-]` it was -1.03% (inactive) and 20.2% (inactive).
With `CCCCOCCOP(=O)(OCCOCCCC)OCCOCCCC`, the max response is -16.9% (inactive).
Consider `NC(=S)Nc1ccccc1`, for which the Potency is 4.98 µM (active) and the max response was -2.05% (inactive).
Consider `CCCCC(CC)COC(=O)Cl` (stereo not given), for which the max response is 2.04% (inactive).
Turning to `N[C@@H](Cc1ccc(N(CCCl)CCCl)cc1)C(=O)O`, the Potency is 4.69 µM (active).
`CCN(CC)C(=O)/C(Cl)=C(\C)OP(=O)(OC)OC`: the max response was -0.126% (inactive) and -1.25% (inactive).
On the same count and under the same terms, the result for `Nc1cccnc1` reads 2.11% (inactive) and -8.29% (inactive); that for `Cc1ccccc1[N+](=O)[O-]`, 1.02% (inactive) and 16.9% (inactive).
The same measure, in the same setting: the result for `c1ccc(N=Nc2ccccc2)cc1` reads -14.7% (inactive) and -11.3% (inactive); that for `CN(C)C(=O)Nc1ccc(Cl)cc1`, -3.64% (inactive) and -10.5% (inactive); that for `Nn1cnnc1`, -2.23% (inactive) and 1.89% (inactive).
On to `CCc1cccc(CC)c1N(COC)C(=O)CCl`, for which the max response is -25.5% (inactive).
Still for that read-out and setting: in the case of `CC(C)C(=O)OCC(C)(C)C(OC(=O)C(C)C)C(C)C` (stereo not given) it was -10.2% (inactive) and 4.91% (inactive); in that of `COP(=O)(OC)OC`, 4.65% (inactive).
Turning to `CCCCNC(=O)n1c(NC(=O)OC)nc2ccccc21`, the Potency is 6.88 µM (active).
Consider `Brc1ccc(Oc2cc(Br)c(Br)cc2Br)c(Br)c1`, for which the Potency was 43.6 µM (active).
In the case of `Nc1ccncc1`, the max response is 2.45% (inactive) and 3.84% (inactive).
Same read-out and setting: in the case of `CCCCCCOC(=O)c1ccccc1C(=O)OCCCCCC` it was -22.3% (inactive); in that of `Cc1cc(C)cc(C)c1`, 1.65% (inactive) and -3.48% (inactive).
On the same count and under the same terms, in the case of `N#CCCCl` it was 2.74% (inactive) and -10.7% (inactive); in that of `COc1ccc(C=O)cc1`, 7.64% (inactive) and 1.9% (inactive).
Same read-out and setting: in the case of `C=CCc1ccc2c(c1)OCO2` it was 13.1% (inactive) and 2.61% (inactive).
Regarding `CCC(C)(c1ccc(O)cc1)c1ccc(O)cc1`, the Potency was 24.5 µM (active) and 43.6 µM (active).
In the case of `CCOP(=S)(OCC)O/N=C(\C#N)c1ccccc1`, the max response was 6.15% (inactive) and 1.47% (inactive).
On the same count and under the same terms, in the case of `O=C(O)CC[N+](=O)[O-]` it was 0.345% (inactive) and -3.12% (inactive).
As to `CC(C)Oc1cc(-n2nc(C(C)(C)C)oc2=O)c(Cl)cc1Cl`, the Potency is 34.7 µM (active).
For the molecule `O=C1C=CC(=O)C=C1`, the max response is 13.4% (inactive).
`ClC1C(Cl)C(Cl)C(Cl)C(Cl)C1Cl` (stereo not given): the Potency was 54.9 µM (active).
